Screening results (PubChem BioAssay)
Sampled rows, rich in hits. Any-hit rate of the full collection: about 12%.
BAZ2B block = blocks human BAZ2B. Q9UIF8. AlphaScreen BAZ2B-H3K14Ac peptide displacement. Potency, µM (titrated, usually from 114 µM), for inactives: at the highest dose activity change, negative = inhibition, usual class: inhibitors. actives 4.4% (n = 360,000). AID 504333; also: % is scaled to controls: 0 for no effect and ±100 for the full control effect; nearly all actives have a fitted effect of over 60% in size
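Protein-peptide AlphaScreen: BAZ2B 50 nM, b-H3K14Ac 50 nM, 1x PBS pH 7.4 + 0.01% Tween-20. Preincubation 30 min RT; cpd 30 min RT (top 110 uM); beads 20 min RT, light-protected.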
Sfp PPTase inh = blocks B. subtilis Sfp PPTase activity; Q9F4F7; Biochemical Sfp PPTase activity, qHTS; Potency, µM, inactives show largest response in the series, negative = inhibition, actives largely listed as inhibitors; actives 3.5% (n = 310,000);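 also: the enzyme is Sfp with the accession as filed and its product quenches rhodamine fluorescence; 0% = enzyme reaction without inhibitor and -100% = no enzyme wells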
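Fluorescence-quenching assay: 15 nM Sfp-PPTase preincubated 15 min at room temperature with compound, then 5 uM rhodamine-CoA and 12.5 uM BHQ-2-labelled YbbR peptide added. Fluorescence (ex 525/em 598 nm) read at start and after 30 min; difference gives rate.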
PLK1 PBD inh = PLK1 (human) polo-box domain binding inhibition | Plk1 PBD binding of FITC phosphopeptide, fluorescence polarization | Potency, µM, for inactives: max response, negative = inhibition, usual class: inhibitors | actives 2.8% (n = 360,000); also: series mostly up to about 57 µM; % is scaled to controls: 0 for no effect and ±100 for the full control effect; nearly all actives have a fitted effect of over 65% in size
JMJD2A Tudor = JMJD2A Tudor domain (human) inhibition | O75164 | AlphaScreen JMJD2A-Tudor / H3K4me3 peptide binding | Potency, µM (highest dose often 114 µM), for the others: at the highest dose activity change, negative = inhibition, usual class: inhibitors | actives 4.4% (n = 390,000); also: % is scaled to controls: 0 for no effect and ±100 for the full control effect; nearly all actives have a fitted effect of over 50% in size
Target sequence (O75164 whole entry, looked up, the tested form may be a part): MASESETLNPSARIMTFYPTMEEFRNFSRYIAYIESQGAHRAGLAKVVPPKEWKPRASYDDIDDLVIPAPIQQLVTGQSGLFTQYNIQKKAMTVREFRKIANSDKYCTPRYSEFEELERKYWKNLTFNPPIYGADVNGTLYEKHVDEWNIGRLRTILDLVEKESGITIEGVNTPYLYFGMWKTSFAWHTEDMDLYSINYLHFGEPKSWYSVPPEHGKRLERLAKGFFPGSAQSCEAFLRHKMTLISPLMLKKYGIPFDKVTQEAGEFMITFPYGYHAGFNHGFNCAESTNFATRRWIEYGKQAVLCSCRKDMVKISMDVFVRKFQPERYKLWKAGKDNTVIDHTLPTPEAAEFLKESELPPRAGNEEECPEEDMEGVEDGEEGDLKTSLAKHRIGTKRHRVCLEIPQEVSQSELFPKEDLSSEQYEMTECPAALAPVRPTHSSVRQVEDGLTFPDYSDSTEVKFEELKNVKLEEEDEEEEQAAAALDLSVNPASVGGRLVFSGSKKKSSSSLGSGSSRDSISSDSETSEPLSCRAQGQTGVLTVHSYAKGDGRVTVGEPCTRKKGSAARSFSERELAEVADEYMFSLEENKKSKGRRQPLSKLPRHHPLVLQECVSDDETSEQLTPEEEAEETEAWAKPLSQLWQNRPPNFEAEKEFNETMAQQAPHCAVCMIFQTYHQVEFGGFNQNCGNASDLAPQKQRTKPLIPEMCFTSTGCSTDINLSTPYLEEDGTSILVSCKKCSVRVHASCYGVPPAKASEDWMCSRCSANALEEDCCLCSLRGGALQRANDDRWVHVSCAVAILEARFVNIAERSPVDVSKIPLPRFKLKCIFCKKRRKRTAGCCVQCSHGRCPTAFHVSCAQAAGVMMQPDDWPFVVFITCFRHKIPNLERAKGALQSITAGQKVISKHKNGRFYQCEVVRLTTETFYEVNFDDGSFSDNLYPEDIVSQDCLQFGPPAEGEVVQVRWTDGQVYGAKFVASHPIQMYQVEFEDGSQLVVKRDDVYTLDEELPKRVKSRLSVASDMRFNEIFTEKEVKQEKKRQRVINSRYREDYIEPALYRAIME
G9a block = G9a (human) methyltransferase inhibition; Q96KQ7; G9a H3K9 monomethylation, AlphaScreen, 2 h; Potency, µM (top dose mostly 102 µM), inactives show at the highest dose activity, negative = inhibition, hits mostly inhibitors; actives 8.8% (n = 350,000); AID 504332; also: % is scaled to controls: 0 for no effect and ±100 for the full control effect; nearly all actives have a fitted effect of over 75% in size
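Step 1: enzyme (final 20 nM) with compound, 15 min RT. Step 2: substrate peptide 500 nM and SAM 20 uM, 2 h RT. Step 3: anti-H3K9me1 antibody and AlphaScreen beads, 10 min, then plate read.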
HP1b binding inh = HP1-beta chromodomain-methylated histone interaction inhibition; P83916; AlphaScreen HP1-beta / biotin-H3K9me3 peptide binding; Potency, µM (top dose mostly 114 µM), inactives show at the top dose activity change, negative = inhibition, usual class: inhibitors; actives 0.56% (n = 390,000); AID 540317; also: nearly all actives have a fitted effect of over 70% in size
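Compound inhibition of the preformed complex between 50 nM HP1-beta and 50 nM biotinylated H3K9me3 peptide was read by AlphaScreen. Buffer was PBS pH 7.4 with 0.01% Tween-20. Incubations ran 30 min at room temperature, with 10 ug/mL donor/acceptor beads.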
The depositor's hits bear a star; ? = inconclusive; nt = no result given; [ ] = another dose, or the depositor's remark. Calls follow the shape of the dose curve; as a rule, active = well fitted curve in the direction sought with a large enough effect; inconclusive = small, poorly fitted or top-dose-only effect, or another doubt; inactive = no such curve, though single readings can be large; an effect the other way counts as inactive or inconclusive. Potency is read from the fitted curve at half-maximal effect.

SMILES	BAZ2B block	Sfp PPTase inh	PLK1 PBD inh	JMJD2A Tudor	G9a block	HP1b binding inh
Cc1ccc(NC(=S)/C(=C(\[O-])c2ccc(C)c([N+](=O)[O-])c2)[n+]2ccccc2)cc1C	56µM*	4%	nt	nt	?	nt
CC[C@H](NC(=O)[C@H](CCC(=O)O)NC(=O)[C@H](CCC(=O)O)NC(=O)[C@H](CC(=O)O[S+](=O)([O-])c1cccc2c(NCCN)cccc12)NC(=O)[C@H](CCC(=O)O)NC(=O)[C@H](CC(=O)O)NC(C)=O)C(=O)ON[C@@H](C)C(=O)N[C@@H](CO)C(=O)N[C@@H](CCCCNC(=O)c1ccc(N=Nc2ccc(N(C)C)cc2)cc1)C(N)=O	nt	-21%	nt	nt	nt	nt
Cc1cc(C)c(OCCN(C)C)c(Cl)c1	50µM*	-18%	?	3.5µM*	11µM*	?
O=C(O)c1ccc(Nc2nc(-c3ccc([N+](=O)[O-])cc3)nc3ccccc23)cc1	50µM*	50µM*	?	?	7%	-8%
C=C(C)C(=O)Nc1cccc(C2=NOC3(C2)C[C@H](C(N)=O)N(C(=O)CC)C3)c1 (stereo not given in full)	3.5µM*	2%	-22%	7.9µM*	?	10µM*
CCC(C)Sc1nnc(Cc2cc(=O)[nH]c(=O)[nH]2)n1-c1ccc(F)cc1 (stereo not given)	42%	?	-13%	-12%	40µM*	67%
CC(C)CCN(C(=O)c1cn2ccccc2n1)c1c(N)n(Cc2ccccc2)c(=O)[nH]c1=O	-5%	nt	1%	-16%	?	26%
CCOc1cc(N2CCOCC2)c(OCC)cc1NC(=O)c1cc(C)cc(C)c1	-34%	-28%	-6%	-25%	?	-9%
COc1ccc(C2C(C#N)=C(N)Nc3nc4ccccc4n32)cc1 (stereo not given)	3%	27%	-9%	-11%	?	15%
CCCCn1c(SCC(=O)c2ccc3c(c2)OCCO3)nnc1-c1ccco1	-26%	50µM*	-13%	-21%	?	21%
COc1ccc2c(c1)Oc1ncn(CCN3CCOCC3)c(=N)c1C2c1ccc(OC)c(OC)c1 (stereo not given)	nt	nt	nt	-20%	nt	nt
CCCCN(C(=O)c1cccc(-n2cccc2)c1)c1c(N)n(CCC)c(=O)[nH]c1=O	45µM*	nt	?	14µM*	4%[0.501 µM]	79µM*
COc1ccccc1C(=O)NCCC(=O)NCCCSc1ccccc1	5%	nt	-5%	-6%	1%	24%
O=C(O)/C(=C\c1ccccc1Cl)c1ccc(S(=O)(=O)N2CCCCC2)s1	-38%	?	-12%	-11%	?	34%
Nn1cnn(Cc2ccccc2)c1=S	12%	?	24µM*	-10%	?	-25%
O=S(=O)(NCCc1ccccc1)c1cccc2cccnc12	14%	9%	-29%	1%	50µM*	3%
COc1ccc(C(=O)C[n+]2cccc(C)c2)cc1	11%	-9%	-1%	-17%	71µM*	16%
COC(=O)CCC(=O)OC1(C)C(=O)C=C2C=C(C3CC3)N(CCCCO)C=C2C1=O (stereo not given)	-15%	2%	-19%	-15%	29%[59 µM]	2%
NS(=O)(=O)c1ccc(NNC(=O)c2sccc2Cl)cc1	33%	12%	-23%	3%	7.1µM*	45%
CC(=O)Nc1ccc(S(=O)(=O)NNc2ccc([N+](=O)[O-])cc2)cc1	50µM*	22µM*	?	6.3µM*	1.3µM*	?
Cc1cccc(OCC(=O)N(Cc2ccccc2)c2c(N)n(Cc3ccccc3)c(=O)[nH]c2=O)c1	-5%	nt	-13%	-24%	-1%[59 µM]	28%
Cc1ccnc(NC(=O)Cc2ccc([N+](=O)[O-])cc2)c1	50µM*	14%	-17%	-3%	nt	33%
C1=C(CCNc2nnnn2-c2ccccc2)CCCC1	7%	12%	21µM*	50µM*	-6%[59 µM]	2%
CCOC(=O)c1cnc(SCc2nc(N)nc(Nc3ccc(C)cc3)n2)nc1N	-11%	4%	?	-15%[11.4 µM]	18µM*	55%
O=C(OCC(=O)c1c[nH]c2ccccc12)c1ccc([N+](=O)[O-])s1	?	2%	-22%	?	45µM*	?
SMILES	BAZ2B block	Sfp PPTase inh	PLK1 PBD inh	JMJD2A Tudor	G9a block	HP1b binding inh
Cc1ccc2[nH]c(C)c(CC(=O)NCc3ccccc3)c2c1	-34%	0%	-17%	?	7%	7%
Cn1c(=O)n(C)c2cc(N3CCCCC3)c(NC(=O)c3ccccc3)cc21	50µM*	0%	-3%	-12%	19%	14%
COc1ccc(-c2cc(C(F)(F)F)n3ncc(C(=O)O)c3n2)cc1OC	-28%	6%	3%	-15%	-38%[59 µM]	31%
O=C(C1CCN(S(=O)(=O)c2cccc3cccnc23)CC1)N1CCN(C2CCCCC2)CC1	-3%	5%	-12%	-27%	35µM*	38%
Cc1ccc(-c2ccccc2)n1-c1ccc(C(=O)O)cc1	?	71µM*	?	?	10µM*	1%
COC(=O)c1ccccc1NN=Nc1ccccc1[N+](=O)[O-]	nt	nt	2%	nt	nt	nt
Cc1c(C(=O)Nc2ccccc2N2CCN(C)CC2)oc2ccc(F)cc12	-31%	nt	-7%	?	32µM*	?
Cc1cccc(NC(=O)c2cccc(S(=O)(=O)N(C)c3ccccc3)c2)n1	0%	nt	1%	-1%	24%[59 µM]	37%
O=C(Nc1ccc(N2CCCC2)cc1)c1ccc(Br)cc1	?	-15%	-3%	-31%	nt	12%
O=C(NCCc1cccc(Cl)c1)c1cccc(-n2cnnn2)c1	-1%	nt	1%	-3%	45µM*	20%
CNC(=S)N(C)/N=C1/C(=O)N(Cc2c(Cl)cccc2Cl)c2ccccc21	25µM*	nt	-1%	5µM*	-20%[12.7 µM]	-49%
CCNC(=S)N(CCc1c(C)[nH]c2ccc(C)cc12)Cc1cccnc1	?	6%	-7%	?	11%[2.33 µM]	?
CCN(CC)S(=O)(=O)c1ccc(-c2csc(C)n2)cc1	13%	-1%	9.5µM*	?	nt	22%
CCOc1ccc(-c2nc(S(=O)(=O)c3ccccc3)c(NCc3cccnc3)o2)cc1	?	-7%	0%	?	45µM*	5%
Cc1c(/C=C(\CC(=O)O)c2nc3ccccc3s2)cc(C#N)n1C	-35%	?	27µM*	-5%[11.4 µM]	?	-8%
Cc1cc(C)cc(Oc2c(C(F)(F)F)oc3c(CN4CCCC(C)C4)c(O)ccc3c2=O)c1 (stereo not given)	0%	nt	nt	-3%	0%[59 µM]	33%
O=C(CCc1ccccc1)Nc1ccc(F)cc1F	14%	19%	-2%	4%	29%[12.7 µM]	29%
O=C(c1cccc([N+](=O)[O-])c1)N1CCN(C/C=C/c2ccccc2)CC1	-25%	2%	-4%	-27%	-22%	-1%
O=C(C1=C[C@@H]2[C@H]3C(=O)N(c4ccccc4)C(=O)[C@H]3[C@@H](C(=O)c3ccc(Cl)cc3)N2C=C1)c1ccccc1	?	-9%	nt	nt	11µM*	nt
CO[C@H]1C[C@@H](O[C@@H]2[C@H](C)[C@H](O[C@@H]3O[C@@H](C)C[C@@H](N(C)C)[C@@H]3O)[C@H](C)C[C@]3(CO3)C(=O)[C@H](C)[C@H](O)[C@H](C)[C@H](C)OC(=O)[C@@H]2C)O[C@@H](C)[C@H]1O	nt	15%	nt	nt	2%[21.5 µM]	nt
CC(C)NC(=O)N1CCC2(CC1)CCN(C(=O)c1cc(C(F)(F)F)cc(C(F)(F)F)c1)CC2	nt	2%	nt	nt	4%[12.7 µM]	nt
COc1cc(-c2nc(-c3ccccc3)c(-c3cccs3)[nH]2)cc(OC)c1O	50µM*	1%	-4%	45µM*	-6%[12.7 µM]	?
C=CCc1cccc(C=Nc2cc(Br)ccc2O)c1O	?	?	19%	?	45µM*	9%
